Reference: the supplement of paper PMC7411054
Structures can show the parent of a compound that is named as a salt.

Experiments:
Details in all cases: treatment time: 24 h
A549-ACTB-RAB5A [1] = assay: lowest phenotypically active concentration; higher = less potent
Method in brief: (§1)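 Phenotypic activity depended on meeting both a deviation and a reproducibility criterion. The fifteen gene-edited A549, HepG2 and WPMY1 reporter lines were treated at 0.3, 1, 3 or 9 µM for 24 h, four wells each, then imaged live with features normalised to solvent control wells. Deviation required ≥3 of 4 wells past the 95th percentile of control Euclidean distances, and reproducibility a median replicate Pearson correlation above the 95th percentile of non-replicates.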

A549-CANX-COX4 [2] = assay: as above
Method in brief: as §1

A549-GM130-SQSTM1 [3] = assay: as above
Method in brief: as §1

A549-TP53BP1-CLTA [4] = assay: as above
Method in brief: as §1

A549-TUBA1B-RELA [5] = assay: as above
Method in brief: as §1

A549-ACTB-RAB5A [6] = assay: phenotypically active (imaging signature differs from DMSO and reproducible) at any of 0.3-9 uM (binary (1 = active, 0 = inactive)); higher = active
Method in brief: as §1

A549-CANX-COX4 [7] = assay: as above
Method in brief: as §1

A549-GM130-SQSTM1 [8] = assay: as above
Method in brief: as §1

A549-TP53BP1-CLTA [9] = assay: as above
Method in brief: as §1

A549-TUBA1B-RELA [10] = assay: as above
Method in brief: as §1

HepG2-ACTB-RAB5A = assay: as above
Method in brief: as §1

HepG2-CANX-COX4 = assay: as above
Method in brief: as §1

HepG2-GM130-SQSTM1 = assay: as above
Method in brief: as §1

HepG2-TP53BP1-CLTA = assay: as above
Method in brief: as §1

HepG2-TUBA1B-RELA = assay: as above
Method in brief: as §1

WPMY1-ACTB-RAB5A = assay: as above
Method in brief: as §1

WPMY1-CANX-COX4 = assay: as above
Method in brief: as §1

WPMY1-GM130-SQSTM1 = assay: as above
Method in brief: as §1

WPMY1-TP53BP1-CLTA = assay: as above
Method in brief: as §1

WPMY1-TUBA1B-RELA = assay: as above
Method in brief: as §1

Row | SMILES | lowest phenotypically active concentration (A549-ACTB-RAB5A [1]) | lowest phenotypically active concentration (A549-CANX-COX4 [2]) | lowest phenotypically active concentration (A549-GM130-SQSTM1 [3]) | lowest phenotypically active concentration (A549-TP53BP1-CLTA [4]) | lowest phenotypically active concentration (A549-TUBA1B-RELA [5]) | phenotypically active (A549-ACTB-RAB5A [6]) | phenotypically active (A549-CANX-COX4 [7]) | phenotypically active (A549-GM130-SQSTM1 [8]) | phenotypically active (A549-TP53BP1-CLTA [9]) | phenotypically active (A549-TUBA1B-RELA [10]) | phenotypically active (HepG2-ACTB-RAB5A) | phenotypically active (HepG2-CANX-COX4) | phenotypically active (HepG2-GM130-SQSTM1) | phenotypically active (HepG2-TP53BP1-CLTA) | phenotypically active (HepG2-TUBA1B-RELA) | phenotypically active (WPMY1-ACTB-RAB5A) | phenotypically active (WPMY1-CANX-COX4) | phenotypically active (WPMY1-GM130-SQSTM1) | phenotypically active (WPMY1-TP53BP1-CLTA) | phenotypically active (WPMY1-TUBA1B-RELA)
1 | CC(=C/[C@@H](C)C(=O)c1ccc(N(C)C)cc1)/C=C/C(=O)NO [Trichostatin A] | ≤ 0.3 µM | ≤ 0.3 µM | ≤ 0.3 µM | ≤ 0.3 µM | ≤ 0.3 µM | 1 (active) | 1 (active) | 1 (active) | 1 (active) | 1 (active) | 1 (active) | 1 (active) | 1 (active) | 1 (active) | 1 (active) | 1 (active) | 1 (active) | 1 (active) | 1 (active) | 1 (active)
2 | C[C@@H](N)[C@H]1CC[C@H](C(=O)Nc2ccncc2)CC1 | 3 µM | 9 µM | 9 µM | 3 µM | 9 µM | 1 (active) | 1 (active) | 1 (active) | 1 (active) | 1 (active) | 1 (active) | 1 (active) | 1 (active) | 1 (active) | 1 (active) | 1 (active) | 1 (active) | 1 (active) | 1 (active) | 1 (active)
3 | Nc1nc(S)c2[nH]cnc2n1 [thioguanine] | 3 µM | 9 µM | 9 µM | 9 µM | 9 µM | 1 (active) | 1 (active) | 1 (active) | 1 (active) | 1 (active) | 1 (active) | 1 (active) | 1 (active) | 1 (active) | 1 (active) | 1 (active) | 1 (active) | 1 (active) | 1 (active) | 1 (active)
4 | COc1cc(N2CCN(C)CC2)ccc1Nc1nccc(-c2cn(C)c3cnccc23)n1 | 1 µM | 9 µM | 3 µM | 1 µM | 1 µM | 1 (active) | 1 (active) | 1 (active) | 1 (active) | 1 (active) | 1 (active) | 1 (active) | 1 (active) | 1 (active) | 1 (active) | 1 (active) | 1 (active) | 1 (active) | 1 (active) | 1 (active)
5 | CNC(=O)c1ccccc1Sc1ccc2c(/C=C/c3ccccn3)n[nH]c2c1 [Axitinib] | 1 µM | 9 µM | 1 µM | 3 µM | 1 µM | 1 (active) | 1 (active) | 1 (active) | 1 (active) | 1 (active) | 1 (active) | 1 (active) | 1 (active) | 1 (active) | 1 (active) | 1 (active) | 1 (active) | 1 (active) | 1 (active) | 1 (active)
6 | COc1ccc(N(C)c2nc(C)nc3ccccc23)cc1 [MPC 6827 hydrochloride] | ≤ 0.3 µM | ≤ 0.3 µM | ≤ 0.3 µM | 1 µM | ≤ 0.3 µM | 1 (active) | 1 (active) | 1 (active) | 1 (active) | 1 (active) | 1 (active) | 1 (active) | 1 (active) | 1 (active) | 1 (active) | 1 (active) | 1 (active) | 1 (active) | 1 (active) | 1 (active)
